Active and inactive are the calls of the source. Rule for the calls: active = hit-call score of the fitted dose curve at least 0.9, where 1 is the maximum; inactive = score below 0.9.
Tests used:
Settings in all cases: mRNA level, 48 h; actives raise or lower the signal
[1] = read-out: Ezrin (EZR), EZR (gene 7430); test: LTEA_HepaRG_EZR: Life Technologies and Expression Analysis (LTEA) Assay for Ezrin (EZR) using HepaRG (AID 2283491)
In short: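 Differentiated human HepaRG cells, 48 h after plating, were exposed in serum-free induction medium for 48 hours to eight half-log concentrations up to 100 uM in 0.5% DMSO. EZR mRNA was measured by TaqMan qRT-PCR, normalized to ACTB, GAPDH and POLR2A, and fitted bidirectionally against DMSO.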

[2] = read-out: Cytochrome P450 3A7 (Homo sapiens) (UniProt P24462); test: LTEA_HepaRG_CYP3A7: Life Technologies and Expression Analysis (LTEA) Assay for CYP3A7 using HepaRG (AID 2283492)
In short: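 Differentiated HepaRG cells in serum-free induction medium exposed 48 h in duplicate to 8-point half-log series from 100 uM top in 0.5% DMSO. CYP3A7 mRNA by qRT-PCR, normalized to ACTB/GAPDH/POLR2A, bidirectional fit versus DMSO.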

[3] = read-out: CYP3A5 (gene 1577); test: LTEA_HepaRG_CYP3A5: Life Technologies and Expression Analysis (LTEA) Assay for CYP3A5 using HepaRG (AID 2283493)
In short: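 Readout was CYP3A5 mRNA by qRT-PCR. HepaRG cultures were exposed for 48 h in serum-free induction medium to chemicals at up to 100 uM, and responses were fitted in both directions relative to DMSO vehicle.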

[4] = read-out: Fatty Acid-Binding Protein 1 (FABP1), FABP1 (gene 2168); test: LTEA_HepaRG_FABP1: Life Technologies and Expression Analysis (LTEA) Assay for Fatty Acid-Binding Protein 1 (FABP1) using HepaRG (AID 2283494)
In short: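 qRT-PCR readout of FABP1 transcript (normalized to three housekeeping genes) after 48 h chemical exposure of HepaRG cells; eight concentrations, half-log steps, max 100 uM, 0.5% DMSO vehicle; gain or loss fitted relative to DMSO baseline.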

[5] = read-out: Cytochrome P450 4A22 (Homo sapiens) (UniProt Q5TCH4); test: LTEA_HepaRG_CYP4A22: Life Technologies and Expression Analysis (LTEA) Assay for Cytochrome P450 4A22 (CYP4A22) using HepaRG (AID 2283495)
In short: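 Differentiated HepaRG cells in serum-free induction medium exposed 48 h in duplicate to eight half-log concentrations up to 100 uM in 0.5% DMSO. CYP4A22 mRNA quantified by TaqMan qRT-PCR, normalized to ACTB, GAPDH and POLR2A; bidirectional fit versus DMSO.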

[6] = read-out: Cytochrome P450 7A1 (Homo sapiens) (UniProt P22680); test: LTEA_HepaRG_CYP7A1: Life Technologies and Expression Analysis (LTEA) Assay for Cytochrome P450 7A1 (CYP7A1) using HepaRG (AID 2283496)
In short: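 Using 0.5% DMSO as vehicle and baseline, chemicals were tested in duplicate over an 8-point range from 100 uM on HepaRG cells for 48 h; qRT-PCR signals were normalised to ACTB, GAPDH and POLR2A.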

[7] = read-out: Glutathione S-Transferase (GSTA2), GSTA2 (gene 2939); test: LTEA_HepaRG_GSTA2: Life Technologies and Expression Analysis (LTEA) Assay for Glutathione S-Transferase (GSTA2) using HepaRG (AID 2283497)
In short: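 qRT-PCR readout of GSTA2 transcript, normalized to three housekeeping genes, fitted bidirectionally against 0.5% DMSO baseline. Differentiated HepaRG cells received compound for 48 h at 8 concentrations (top 100 uM, half-log steps).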

[8] = read-out: Glutamate-cysteine ligase catalytic (GCLC), GCLC (gene 2729); test: LTEA_HepaRG_GCLC: Life Technologies and Expression Analysis (LTEA) Assay for Glutamate-cysteine ligase catalytic (GCLC) using HepaRG (AID 2283498)
In short: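 HepaRG, 48 h exposure, 8-pt half-log series from 100 uM, 0.5% DMSO vehicle; TaqMan qRT-PCR for GCLC mRNA, housekeeping-normalized; bidirectional curve fit vs DMSO baseline.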

[9] = read-out: growth arrest and DNA damage 45 (GADD45G), GADD45G (gene 10912); test: LTEA_HepaRG_GADD45G: Life Technologies and Expression Analysis (LTEA) Assay for growth arrest and DNA damage 45 (GADD45G) using HepaRG (AID 2283499)
In short: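 Differentiated human HepaRG cells, 48 h post-plating, exposed 48 h in serum-free induction medium to 8 half-log concentrations (top 100 uM, 0.5% DMSO) in duplicate. GADD45G mRNA measured by Fluidigm TaqMan qRT-PCR, normalized to ACTB, GAPDH, POLR2A; bidirectional fit versus DMSO.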

[10] = read-out: Glutamate-cysteine ligase regulatory (GCLM), GCLM (gene 2730); test: LTEA_HepaRG_GCLM: Life Technologies and Expression Analysis (LTEA) Assay for Glutamate-cysteine ligase regulatory (GCLM) using HepaRG (AID 2283500)
In short: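 In this multiplexed HepaRG gene-expression assay, GCLM mRNA change after 48 h treatment (8 concentrations, max 100 uM) was scored against DMSO by bidirectional curve fitting.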

[11] = read-out: Glutathione S-transferase M3 (GSTM3), GSTM3 (gene 2947); test: LTEA_HepaRG_GSTM3: Life Technologies and Expression Analysis (LTEA) Assay for Glutathione S-transferase M3 (GSTM3) using HepaRG (AID 2283501)
In short: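 Differentiated human HepaRG cells were exposed in duplicate for 48 h in serum-free induction medium, 8 points from 100 uM top in half-log steps, 0.5% DMSO. GSTM3 mRNA was measured by TaqMan qRT-PCR, normalized to ACTB, GAPDH and POLR2A; bidirectional fit versus DMSO.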

[12] = read-out: Heat shock 70 kDa protein 1 (HSPA1A), gene 3303; test: LTEA_HepaRG_HSPA1A: Life Technologies and Expression Analysis (LTEA) Assay for Heat shock 70 kDa protein 1 (HSPA1A) using HepaRG (AID 2283502)
In short: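 An oxidative-stress marker readout: HepaRG cells treated 48 h in duplicate with an eight-point series (highest 100 uM) had HSPA1A mRNA quantified by TaqMan qRT-PCR. Activity was fitted in both directions using 0.5% DMSO as baseline.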

[13] = read-out: Hypoxia-inducible factor 1-alpha (Homo sapiens) (UniProt Q16665); test: LTEA_HepaRG_HIF1A: Life Technologies and Expression Analysis (LTEA) Assay for Hypoxia-inducible factor 1 (HIF1A) Trancription factor using HepaRG (AID 2283503)
In short: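 Gain- or loss-of-signal HIF1A mRNA changes are fitted against a DMSO baseline. HepaRG cultures receive eight concentrations, highest 100 uM, for 48 h in serum-free induction medium with 0.5% DMSO.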

[14] = read-out: HGF (gene 3082); test: LTEA_HepaRG_HGF: Life Technologies and Expression Analysis (LTEA) Assay for Hepatocyte Growth Facto (HGF) using HepaRG (AID 2283505)
In short: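 Differentiated HepaRG cells in serum-free induction medium exposed 48 h in duplicate, 8 half-log concentrations from 100 uM in 0.5% DMSO. HGF mRNA by qRT-PCR, normalised to ACTB, GAPDH, POLR2A; bidirectional fitting.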

[15] = read-out: Insulin Like Growth Factor 1 (IGF1), IGF1 (gene 3479); test: LTEA_HepaRG_IGF1: Life Technologies and Expression Analysis (LTEA) Assay for Insulin Like Growth Factor 1 (IGF1) using HepaRG (AID 2283506)
In short: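 Endpoint: IGF1 mRNA change by qRT-PCR, housekeeping-normalized, fitted bidirectionally relative to 0.5% DMSO vehicle. Human HepaRG cells were treated 48 h in serum-free induction medium, eight half-log concentrations topping at 100 uM.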

[16] = read-out: Intercellular Adhesion Molecule 1 (ICAM1), ICAM1 (gene 3383); test: LTEA_HepaRG_ICAM1: Life Technologies and Expression Analysis (LTEA) Assay for Intercellular Adhesion Molecule 1 (ICAM1) using HepaRG (AID 2283507)
In short: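 Differentiated human HepaRG cells in serum-free induction medium exposed 48 h in duplicate to 8 half-log concentrations (top 100 uM, 0.5% DMSO). ICAM1 mRNA quantified by TaqMan qRT-PCR, normalized to ACTB, GAPDH and POLR2A; bidirectional fitting versus DMSO.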

[17] = read-out: Interleukin 6 (IL6), IL6 (gene 3569); test: LTEA_HepaRG_IL6: Life Technologies and Expression Analysis (LTEA) Assay for Interleukin 6 (IL6) using HepaRG (AID 2283509)
In short: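 qRT-PCR read-out of IL6 transcript, normalized to three housekeeping genes, after 48 h chemical exposure of HepaRG cells; 8-point half-log series, top 100 uM, 0.5% DMSO vehicle. Bidirectional curve fitting against DMSO baseline.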

[18] = read-out: Interleukin 6 Receptor (IL6R), IL6R (gene 3570); test: LTEA_HepaRG_IL6R: Life Technologies and Expression Analysis (LTEA) Assay for Interleukin 6 Receptor (IL6R) using HepaRG (AID 2283510);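 for AC50: TaqMan qRT-PCR signal normalized to ACTB GAPDH and POLR2A housekeeping genes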
In short: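 In this HepaRG screen, test chemicals act on cells for 48 h at up to 100 uM (eight half-log points, duplicate wells). IL6R expression is quantified by qRT-PCR after normalization to ACTB, GAPDH and POLR2A, with DMSO as baseline.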

[19] = read-out: 3-Hydroxy-3-Methylglutaryl-CoA Synthase 2 (HMGCS2), HMGCS2 (gene 3158); test: LTEA_HepaRG_HMGCS2: Life Technologies and Expression Analysis (LTEA) Assay for 3-Hydroxy-3-Methylglutaryl-CoA Synthase 2 (HMGCS2) using HepaRG (AID 2283504)
In short: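 Human HepaRG cells in serum-free induction medium were exposed in duplicate for 48 h to 8-point half-log series from 100 uM top in 0.5% DMSO. HMGCS2 mRNA measured by TaqMan qRT-PCR, normalised to ACTB, GAPDH, POLR2A; bidirectional fit versus DMSO.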

[20] = read-out: Insulin-like growth factor-binding protein 1 (IGFBP1), IGFBP1 (gene 3484); test: LTEA_HepaRG_IGFBP1: Life Technologies and Expression Analysis (LTEA) Assay for Insulin-like growth factor-binding protein 1 (IGFBP1) using HepaRG (AID 2283508)
In short: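 HepaRG cells, plated 48 h then switched to serum-free induction medium, exposed in duplicate for 48 h to 8-point half-log series from 100 uM in 0.5% DMSO. mRNA measured by qRT-PCR, normalized to ACTB/GAPDH/POLR2A; bidirectional fit versus DMSO.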

Measured: AC50

Sequence of Hypoxia-inducible factor 1-alpha (Homo sapiens) (Q16665 whole entry, looked up): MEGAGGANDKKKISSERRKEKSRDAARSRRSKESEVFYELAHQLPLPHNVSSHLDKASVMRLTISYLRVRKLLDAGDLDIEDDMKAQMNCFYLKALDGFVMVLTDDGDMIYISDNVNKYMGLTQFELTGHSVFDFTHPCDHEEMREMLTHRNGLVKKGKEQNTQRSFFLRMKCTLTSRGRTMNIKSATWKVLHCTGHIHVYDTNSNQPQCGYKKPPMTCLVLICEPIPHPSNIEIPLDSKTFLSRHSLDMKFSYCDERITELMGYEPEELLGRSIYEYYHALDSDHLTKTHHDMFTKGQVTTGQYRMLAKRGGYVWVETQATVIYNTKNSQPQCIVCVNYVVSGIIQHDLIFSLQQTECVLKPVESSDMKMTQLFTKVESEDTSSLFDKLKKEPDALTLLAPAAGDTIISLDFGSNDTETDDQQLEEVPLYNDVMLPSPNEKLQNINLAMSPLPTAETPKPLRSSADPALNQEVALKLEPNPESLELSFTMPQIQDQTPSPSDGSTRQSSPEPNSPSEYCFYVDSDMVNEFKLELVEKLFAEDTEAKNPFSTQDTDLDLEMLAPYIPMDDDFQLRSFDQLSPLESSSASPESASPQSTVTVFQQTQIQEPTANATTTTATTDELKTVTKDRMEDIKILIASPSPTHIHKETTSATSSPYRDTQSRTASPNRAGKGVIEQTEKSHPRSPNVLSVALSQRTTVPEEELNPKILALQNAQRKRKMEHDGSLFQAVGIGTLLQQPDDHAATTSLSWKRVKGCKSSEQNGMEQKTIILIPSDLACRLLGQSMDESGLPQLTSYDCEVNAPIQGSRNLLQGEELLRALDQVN
Sequence of Cytochrome P450 3A7 (Homo sapiens) (P24462 whole entry, looked up): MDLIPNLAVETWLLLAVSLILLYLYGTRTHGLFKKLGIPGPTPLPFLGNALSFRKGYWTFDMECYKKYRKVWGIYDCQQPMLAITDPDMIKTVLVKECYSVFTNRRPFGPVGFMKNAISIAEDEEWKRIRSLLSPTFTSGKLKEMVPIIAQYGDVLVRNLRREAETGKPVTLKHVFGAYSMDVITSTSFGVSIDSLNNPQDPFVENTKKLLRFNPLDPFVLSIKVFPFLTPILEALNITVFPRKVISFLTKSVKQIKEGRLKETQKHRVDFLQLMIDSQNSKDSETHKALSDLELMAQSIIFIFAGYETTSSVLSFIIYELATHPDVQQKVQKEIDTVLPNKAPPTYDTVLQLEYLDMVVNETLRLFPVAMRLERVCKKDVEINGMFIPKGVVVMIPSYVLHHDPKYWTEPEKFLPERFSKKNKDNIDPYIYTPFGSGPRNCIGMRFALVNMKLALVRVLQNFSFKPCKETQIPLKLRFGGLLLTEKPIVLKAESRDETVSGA

COc1ccc(S(=O)(=O)N2C(=O)[C@@](c3ccccc3OC)(N3C[C@H](O)C[C@H]3C(=O)N(C)C)c3cc(Cl)ccc32)c(OC)c1
active: [1] 11.5 µM | [2] 30.4 µM | [3] 13.2 µM | [4] 26.9 µM | [5] 15.8 µM | [6] 21 µM | [7] 25 µM | [8] 13 µM | [9] 16.5 µM | [10] 78.6 µM | [11] 19.5 µM | [12] 83 µM | [13] 69.1 µM | [14] 85.5 µM | [15] 81.9 µM | [16] 21.6 µM | [17] 58.2 µM | [18] 13.2 µM

Cc1ccc(Cl)cc1
not listed: [11]
inactive: all other assays above

CCCCN(CCCC)CCCC
not listed: [19] | [20]
inactive: all other assays above

COc1ccc(C)cc1N
not listed: [11]
inactive: all other assays above

O=[N+]([O-])C(CO)(CO)CO
not listed: [19] | [20]
inactive: all other assays above

Cc1cc(NC(=O)C(=O)O)cc(C)c1Oc1ccc(O)c2c1CCC2
active: [2] 0.0522 µM | [3] 0.0973 µM | [4] 0.0279 µM | [5] 0.0307 µM | [6] 0.229 µM | [7] 75.6 µM | [13] 0.021 µM | [19] 0.00423 µM | [15] 0.022 µM
not listed: [11]
inactive: all other assays above

CCOc1ccc2c(c1)C(C)=CC(C)(C)N2
active: [2] 1.12 µM | [4] 50 µM | [6] 33.3 µM | [15] 12.7 µM | [18] 76.9 µM
not listed: [13] | [19] | [20]
inactive: all other assays above

CCCCCCC(=O)OCC
not listed: [11] | [20]
inactive: all other assays above

CCCCc1ccc2c(n1)[C@@H](c1ccc(OC)cc1C[C@H](C)C(=O)O)[C@H](C(=O)O)[C@H]2c1ccc2c(c1)OCO2
not listed: [11]
inactive: all other assays above

CCCCCC(=O)O
not listed: [19] | [20]
inactive: all other assays above

CNCc1cc(F)ccc1Oc1ccc(Cl)c(Cl)c1
inactive: [1] | [3] | [8] | [9] | [10] | [13] | [18]
active: [2] 77.5 µM | [4] 84 µM | [5] 74.9 µM | [6] 85.1 µM | [7] 92.7 µM | [12] 78.4 µM | [19] 88.6 µM | [14] 86.6 µM | [15] 89.4 µM | [16] 79.2 µM | [17] 95.4 µM

CC=Cc1ccc(O)c(OC)c1
not listed: [11] | [20]
inactive: all other assays above

CC(=O)C(C)=CC1C(C)=CCCC1(C)C (stereo unspecified)
not listed: [19] | [20]
inactive: all other assays above

Cc1ccc2ncccc2c1
not listed: [11]
inactive: all other assays above

Reference: PubChem BioAssay (EPA / NIEHS)
